Screening data deposited in PubChem BioAssay by National Center for Advancing Translational Sciences (NCATS).
The list is not random: actives were taken first. Their share in the collection is about 21%.
ClpP mod: qHTS Assay for Activators of ClpP | ATP-dependent Clp protease proteolytic subunit (Bacillus subtilis (strain 168)), P80244 | purified B. subtilis ClpP, FRET peptide cleavage, 20 min | Potency, µM (titrated, usually from 57.5 µM), without a hit: at the top dose activity change, negative = active | actives 1.9% (n = 340,000) | AID 651965, 2013; active means well fitted falling curve with a large enough effect; inconclusive means small, poorly fitted or top-dose-only effect; inactive means no such curve, though single readings can be large or run the other way; further: potency means the concentration at half of the fitted maximal effect; the source files actives as falling curves though it sought activators and does not explain the sign; nearly all actives have a fitted effect of over 65% in size
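ClpP 10 microg/mL final, pH 8 Tris/KCl buffer with BSA, glycerol, Tween-20; compound pinned in; FRET-FV substrate; RT 20 min; Ex320/Em430; ΔFRET vs ADEP 5.8 microM, DMSO, no enzyme.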
D3 ag: activates the human D3 dopamine receptor; max activation, %; AID 652048; actives 0.58% (n = 410,000); D3R DiscoveRx beta-arrestin cells, luminescence, 90 min; in the data active means max activation above about 30%; further: 0% is about no effect
Target sequence (P35462 whole entry, looked up): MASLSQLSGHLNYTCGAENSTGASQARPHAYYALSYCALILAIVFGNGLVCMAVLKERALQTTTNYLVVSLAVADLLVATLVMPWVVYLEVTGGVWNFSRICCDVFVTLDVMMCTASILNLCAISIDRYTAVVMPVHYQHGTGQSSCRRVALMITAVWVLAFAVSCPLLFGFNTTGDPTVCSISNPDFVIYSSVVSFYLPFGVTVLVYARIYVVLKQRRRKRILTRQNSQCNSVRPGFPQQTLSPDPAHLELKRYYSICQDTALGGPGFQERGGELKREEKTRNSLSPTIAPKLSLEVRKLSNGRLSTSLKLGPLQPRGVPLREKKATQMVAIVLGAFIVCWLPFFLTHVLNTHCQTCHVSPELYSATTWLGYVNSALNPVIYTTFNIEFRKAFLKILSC
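Agonist-mode cell screen: cells plated at 1500/well and incubated overnight at 37 °C, then exposed to library compounds for 90 min at 37 °C. Detection reagent was added for 30–60 min at room temperature, and luminescence was read.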
D3 antag: D3 dopamine receptor (human) antagonism. max response, negative = inhibition, %. actives 2.5% (n = 360,000). P35462. D3R cells, DiscoveRx beta-arrestin luminescence, antagonist mode; hits give low values. AID 652054; in the data active means max response below about -50%; inconclusive means no clear call, values can overlap the other calls; further: on the % scale 0 is the no-effect control and ±100 the full control effect
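Cells plated overnight at 1500 cells/well, then exposed to library compounds with dopamine controls for 90 minutes at 37 degrees C. DiscoveRx reagent added for 30–60 minutes at room temperature; luminescence read, quantitative HTS format.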
DT40 TDP1 no CPT: qHTS for Inhibitors of human tyrosyl-DNA phosphodiesterase 1 (TDP1): qHTS in cells in absence of CPT. DT40 Tdp1-/- hTDP1 cells, no CPT, ATP luminescence, 48 h. Potency, µM (doses to about 46.2 µM), inactives show top-dose activity change, negative = growth inhibition, actives largely listed as inhibitors. actives 15% (n = 420,000). AID 686978, 2013; further: potency means the concentration at half of the fitted maximal effect; on the % scale 0 is the no-effect control and ±100 the full control effect; nearly all actives have a fitted effect of over 55% in size
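Growth of hTDP1-complemented DT40 Tdp1-knockout cells is measured by ATP luminescence after at least 48 hr compound exposure at 37 °C, with DMSO substituting for the 20 nM CPT used in the parallel screen.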
DT40 TDP1 CPT: growth inhibition of DT40 Tdp1-/-;hTDP1 cells with camptothecin (screen for TDP1 inhibitors); chicken DT40 Tdp1-/-;hTDP1 cells + 20 nM CPT, ATP luminescence, 48 h; Potency, µM (top dose mostly 46.2 µM), without a hit: at the top dose activity change, negative = growth inhibition, actives largely listed as inhibitors; actives 12% (n = 420,000); further: potency means the concentration at half of the fitted maximal effect; on the % scale 0 is the no-effect control and ±100 the full control effect; nearly all actives have a fitted effect of over 55% in size
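Cell growth measured by CellTiter-Glo luminescence after a minimum 48 h, 37 C compound exposure with 20 nM CPT in Tdp1-knockout DT40 cells stably expressing hTDP1, seeded 400/well; qHTS titration format.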
IL1B secr inh: blocks inflammasome-driven IL-1 beta release | actives 4.7% (n = 360,000) | AID 743279 | THP-1 LPS/ATP IL-1B secretion, AlphaLISA, 16 h; hits give low values | activity change, % at 57.5 µM; in the data active means activity change below about -50%; inconclusive means mostly about -30% to -49%; further: on the % scale 0 is the no-effect control and ±100 the full control effect
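Secreted IL-1B measured by AlphaLISA bead assay after 16 h compound exposure of THP-1 cells; compounds (final up to 57.5 uM) added 1 h before LPS (250 ng/mL) and ATP (1.25 mM) stimulation; lower signal means less secretion.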
An asterisk follows results filed as active; i = inactive; ? = inconclusive; . = no result given; [ ] = another dose, or the depositor's remark. Unless noted, the call rests on the fitted dose curve; in most records, active means well fitted inhibition curve with a large enough effect; inconclusive means small, poorly fitted or top-dose-only effect; inactive means flat fitted curve, though single readings scatter.

SMILES	ClpP mod	D3 ag	D3 antag	DT40 TDP1 no CPT	DT40 TDP1 CPT	IL1B secr inh
COc1cc(OC)c(Nc2nc3ccc(C)cc3n3nnnc23)cc1Cl	0%	-7	.	-4%	-6%	.
Fc1ccc(C2=CC(c3ccc(Br)o3)n3ncnc3N2)cc1 (configuration not stated)	32µM*	5	11	?	?	-8
COc1ccc(-c2c3c(=O)n(C)c(=O)n(C)c3c3n2-c2ccccc2NC3c2ccco2)cc1 (configuration not stated)	4%	-21	.	?	15µM*	.
O=S(=O)(NCC(c1ccco1)N1CCN(c2ccc(F)cc2)CC1)c1ccc(F)cc1 (configuration not stated)	1%	-18	17	?	23µM*	25
COc1ccc(S(=O)(=O)N2CCC(N3CCN(Cc4ccc(F)cc4)C(=O)C3=O)CC2)cc1	0%	-7	.	-26%	-20%	.
COc1ccc(C(=O)NC2CCCc3c2cnn3-c2ccccc2F)o1 (configuration not stated)	0%	-8	-12	?	-29%	10
CC(C)c1ccc2[nH]c3c(c2c1)CCC/C3=N\NC(=O)c1ccncc1	0%	-16	-8	18µM*	23µM*	-53*
CC1CCN(c2ncnc3c2nnn3C)CC1	2%	-15	.	-15%	-20%	.
COc1ccc(CCN2C(=O)CC(NC34CC5CC(CC(C5)C3)C4)C2=O)cc1OC (configuration not stated)	0%	1	13	18µM*	?	18
O=C(COc1ccc(Cl)cc1)NCCc1csc(-c2cccc(F)c2)n1	4%	-8	.	?	?	.
CC1(C)COC(/C=C/c2ccc([N+](=O)[O-])cc2)=N1	1%	-2	-16	16µM*	?	-102*
Cc1ccc(S(=O)(=O)n2nc(-c3ccc(Cl)cc3)nc2NCc2ccc(F)cc2)cc1	1%	-14	.	.	.	.
CC(C)c1ccc(/C=C2\SC(=S)N(CCC(=O)N3CCCCC3CCO)C2=O)cc1 (configuration not stated)	0%	-14	?	21µM*	?	-51*
COc1cc(-c2cnc3c(NC=O)cc(-c4cccnc4)cn23)cc(OC)c1OC	-10%	0	9	2.9µM*	2.9µM*	99
CCC(C)Nc1nc2c(c(=O)n(C)c(=O)n2C)n1Cc1ccc(Cl)cc1 (configuration not stated)	-4%	1	6	23µM*	13µM*	-27
CCCCCCCCCC(=O)N/N=C(\C)c1cccnc1	1%	2	11	?	?	2
N=c1n(CC(=O)c2cccs2)c2ccccc2n1Cc1ccccc1	-2%	6	8	16µM*	16µM*	-7
CCNc1nc(NCC)n2c(SCC(=O)Nc3ccc(C)c(C)c3)nnc2n1	.	6	8	-10%	-2%	7
CCC1CN(Cc2cccc3nccnc23)Cc2cc(OC)ccc2O1 (configuration not stated)	.	.	.	?	2%[9.04 µM]	.
CSc1cccc(NC(=O)C2CCN(c3nc4ccccc4[nH]3)CC2)c1	1%	-17	.	?	?	.
COc1ccccc1NC(=O)N(CCCN1CCOCC1)Cc1cc2cc3c(cc2[nH]c1=O)OCO3	20µM*	3	-1	?	-16%	-17
Cc1cc(C(=O)N2CCCC(C(=O)c3cc(F)ccc3F)C2)c(C)o1 (configuration not stated)	.	1	-56*	18µM*	?	-4
CCOC(=O)c1c(C)[nH]c(C)c1S(=O)(=O)N1CCCC(C(=O)NCc2ccc(Cl)cc2)C1 (configuration not stated)	-3%	4	.	0%	-19%	.
OCc1ccccc1OCCCOc1cccc2cccnc12	0%	5	4	-10%	-1%	-18
CCCOC(=O)/C(=C\c1ccc([N+](=O)[O-])o1)NC(=O)c1ccccc1	-19%	-3	-14	21µM*	16µM*	10
